Targets include PITX2 (Homo sapiens, UniProt Q99697 72-157); HOXD13 (Homo sapiens, UniProt P35453 263-343); CRX (Homo sapiens, UniProt O43186 26-111, R41L); HOXC10 (Homo sapiens, UniProt Q9NYD6 254-340, K271E); HOXA4 (Homo sapiens, UniProt Q00056 201-287, W262F); PRRX1 (Homo sapiens, UniProt P54821 80-166).
What all share (experiment): PBM; 200 nM protein, PBS
Conditions in all cases: dsDNA, one strand shown

Assay [1] has as its target NKX3-2 (Homo sapiens, UniProt P78367 192-278, P234S).
In assay [2] the target is NKX3-2 (Homo sapiens, UniProt P78367 192-278).
For another assay, the target named is T1, PAX4 (Homo sapiens, UniProt O43316 9-242, F177Y).
T1 sequence: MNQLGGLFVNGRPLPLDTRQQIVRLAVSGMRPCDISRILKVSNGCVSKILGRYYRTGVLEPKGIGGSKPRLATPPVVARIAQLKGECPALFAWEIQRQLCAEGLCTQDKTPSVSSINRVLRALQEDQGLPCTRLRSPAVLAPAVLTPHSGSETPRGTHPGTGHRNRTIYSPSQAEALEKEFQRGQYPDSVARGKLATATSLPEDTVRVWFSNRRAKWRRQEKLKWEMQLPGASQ

Assay [3] has as its target PROP1 (Homo sapiens, UniProt O75360 56-141).
Assay [4] has as its target PROP1 (Homo sapiens, UniProt O75360 56-141, F88S).
In assay [5] the target is VAX1 (Homo sapiens, UniProt Q5SQQ9 86-172).
Assay [6] concerns the target VAX1 (Homo sapiens, UniProt Q5SQQ9 86-172, T142I).
For assay [7], the target named is VAX1 (Homo sapiens, UniProt Q5SQQ9 86-172, K157R).
The target in another assay is T2, NKX2-6 (Homo sapiens, UniProt A6NCS4 118-204, F151L).
T2 sequence: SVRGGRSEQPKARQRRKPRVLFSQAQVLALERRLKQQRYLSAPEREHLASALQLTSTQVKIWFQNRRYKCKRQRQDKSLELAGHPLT

In assay [8] the target is MSX2 (Homo sapiens, UniProt P35548 130-214).
Assay [9] addresses MSX2 (Homo sapiens, UniProt P35548 130-214, F161Y).

Sequence of MSX2 (Homo sapiens, UniProt P35548 130-214) (P35548 130-214): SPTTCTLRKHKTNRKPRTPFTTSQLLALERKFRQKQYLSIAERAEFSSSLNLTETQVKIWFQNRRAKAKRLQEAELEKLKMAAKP
Sequence of HOXC10 (Q9NYD6 254-340 K271E): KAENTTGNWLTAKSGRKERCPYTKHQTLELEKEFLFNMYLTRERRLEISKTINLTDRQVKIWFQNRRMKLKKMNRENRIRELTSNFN
Sequence of MSX2 (Homo sapiens, UniProt P35548 130-214, F161Y) (P35548 130-214 F161Y): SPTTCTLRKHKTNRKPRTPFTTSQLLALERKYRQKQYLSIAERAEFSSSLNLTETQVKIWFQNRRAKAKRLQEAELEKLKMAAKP
Sequence of VAX1 (Homo sapiens, UniProt Q5SQQ9 86-172) (Q5SQQ9 86-172): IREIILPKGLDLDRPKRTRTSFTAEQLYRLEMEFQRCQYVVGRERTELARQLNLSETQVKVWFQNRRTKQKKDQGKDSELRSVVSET
Sequence of VAX1 (Homo sapiens, UniProt Q5SQQ9 86-172, T142I) (Q5SQQ9 86-172 T142I): as the sequence (Q5SQQ9 86-172) above, with T57I counted along it
Sequence of CRX (O43186 26-111 R41L): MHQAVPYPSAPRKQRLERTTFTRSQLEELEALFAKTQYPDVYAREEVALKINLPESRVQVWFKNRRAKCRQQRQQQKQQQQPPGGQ
Sequence of VAX1 (Homo sapiens, UniProt Q5SQQ9 86-172, K157R) (Q5SQQ9 86-172 K157R): as the sequence (Q5SQQ9 86-172) above, with K72R counted along it
Sequence of HOXD13 (P35453 263-343): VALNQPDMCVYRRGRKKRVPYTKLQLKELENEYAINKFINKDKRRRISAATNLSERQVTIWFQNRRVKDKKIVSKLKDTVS
Sequence of NKX3-2 (Homo sapiens, UniProt P78367 192-278) (P78367 192-278): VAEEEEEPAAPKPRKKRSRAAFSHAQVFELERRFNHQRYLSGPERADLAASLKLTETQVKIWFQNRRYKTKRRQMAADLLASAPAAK
Sequence of HOXA4 (Q00056 201-287 W262F): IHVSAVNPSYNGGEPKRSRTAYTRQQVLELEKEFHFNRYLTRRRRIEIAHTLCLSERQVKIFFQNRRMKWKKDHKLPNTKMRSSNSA
Sequence of PRRX1 (P54821 80-166): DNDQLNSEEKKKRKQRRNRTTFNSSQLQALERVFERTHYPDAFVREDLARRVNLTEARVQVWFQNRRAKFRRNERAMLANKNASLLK
Sequence of NKX3-2 (Homo sapiens, UniProt P78367 192-278, P234S) (P78367 192-278 P234S): as the sequence (P78367 192-278) above, with P43S counted along it
Sequence of PROP1 (Homo sapiens, UniProt O75360 56-141, F88S) (O75360 56-141 F88S): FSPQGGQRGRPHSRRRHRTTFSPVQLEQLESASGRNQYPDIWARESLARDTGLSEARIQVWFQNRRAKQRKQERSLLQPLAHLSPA
Sequence of PROP1 (Homo sapiens, UniProt O75360 56-141) (O75360 56-141): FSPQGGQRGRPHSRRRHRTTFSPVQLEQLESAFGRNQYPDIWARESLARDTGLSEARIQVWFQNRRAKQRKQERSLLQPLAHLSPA

As for AAATCTCC, the binding signal in the assay with PITX2 was 10.8 upbm affinity estimate (log intensity, higher = more binding, comparable within an allelic series). On the same count and under the same terms, then ACTAAGCC, with 12.4 upbm affinity estimate (log intensity, higher = more binding, comparable within an allelic series); and ACCGTTGC, with 8.17 upbm affinity estimate (log intensity, higher = more binding, comparable within an allelic series); and GGATTTAC, with 12.3 upbm affinity estimate (log intensity, higher = more binding, comparable within an allelic series).

On to GGAATAAA, for which the binding signal with PITX2 is 9.51 upbm affinity estimate (log intensity, higher = more binding, comparable within an allelic series). For the sequence AAGTTGTA, the binding signal with HOXD13 was 10.7 upbm affinity estimate (log intensity, higher = more binding, comparable within an allelic series). As to CGAGATTA, the binding signal in the assay with PITX2 was 12.3 upbm affinity estimate (log intensity, higher = more binding, comparable within an allelic series); with CRX, 12.4 upbm affinity estimate (log intensity, higher = more binding, comparable within an allelic series). For CATCGACC, the binding signal is 8.07 upbm affinity estimate (log intensity, higher = more binding, comparable within an allelic series) in the assay with PITX2; 10.6 upbm affinity estimate (log intensity, higher = more binding, comparable within an allelic series) in the assay with NKX3-2 [1]; 10.6 upbm affinity estimate (log intensity, higher = more binding, comparable within an allelic series) with NKX3-2 [2]. As to ATCAATAC, the binding signal with HOXD13 is 10.5 upbm affinity estimate (log intensity, higher = more binding, comparable within an allelic series). Take AACATAAA: the binding signal with HOXC10 is 11.3 upbm affinity estimate (log intensity, higher = more binding, comparable within an allelic series). The same measure, in the same setting: then GCAGTAAA, with 11.1 upbm affinity estimate (log intensity, higher = more binding, comparable within an allelic series). As for CTAATATA, the binding signal with PAX4 is 10.9 upbm affinity estimate (log intensity, higher = more binding, comparable within an allelic series).

Regarding ATAATTCA, the binding signal with PAX4 is 11.1 upbm affinity estimate (log intensity, higher = more binding, comparable within an allelic series). TAATAGCA: the binding signal with PROP1 [3] was 9.06 upbm affinity estimate (log intensity, higher = more binding, comparable within an allelic series); with PROP1 [4], 7.3 upbm affinity estimate (log intensity, higher = more binding, comparable within an allelic series).

As for AAGTTATT, the binding signal was 10.1 upbm affinity estimate (log intensity, higher = more binding, comparable within an allelic series) with VAX1 [5]; 9.9 upbm affinity estimate (log intensity, higher = more binding, comparable within an allelic series) with VAX1 [6]; 9.7 upbm affinity estimate (log intensity, higher = more binding, comparable within an allelic series) with VAX1 [7]. As for ATATAATC, the binding signal with VAX1 [5] was 10.1 upbm affinity estimate (log intensity, higher = more binding, comparable within an allelic series); with VAX1 [6], 10.1 upbm affinity estimate (log intensity, higher = more binding, comparable within an allelic series); with CRX, 12.3 upbm affinity estimate (log intensity, higher = more binding, comparable within an allelic series); with VAX1 [7] it was 9.94 upbm affinity estimate (log intensity, higher = more binding, comparable within an allelic series). As for AAGTGTTA, in the assay with NKX2-6, the binding signal was 10.7 upbm affinity estimate (log intensity, higher = more binding, comparable within an allelic series). Consider ATCATGTC, for which the binding signal in the assay with HOXA4 is 10.3 upbm affinity estimate (log intensity, higher = more binding, comparable within an allelic series). ATTTTAAC: in the assay with PRRX1, the binding signal is 11.9 upbm affinity estimate (log intensity, higher = more binding, comparable within an allelic series). Consider ATTTTTGG, for which the binding signal in the assay with MSX2 [8] was 10.7 upbm affinity estimate (log intensity, higher = more binding, comparable within an allelic series); with MSX2 [9], 10.6 upbm affinity estimate (log intensity, higher = more binding, comparable within an allelic series). With CTCAATCC, the binding signal in the assay with MSX2 [8] was 10.8 upbm affinity estimate (log intensity, higher = more binding, comparable within an allelic series); with MSX2 [9], 10.7 upbm affinity estimate (log intensity, higher = more binding, comparable within an allelic series). With ATTGCCAC, the binding signal is 11 upbm affinity estimate (log intensity, higher = more binding, comparable within an allelic series) with MSX2 [8] and 11 upbm affinity estimate (log intensity, higher = more binding, comparable within an allelic series) in the assay with MSX2 [9]. On to CAAATAAG, for which the binding signal with MSX2 [8] is 11.1 upbm affinity estimate (log intensity, higher = more binding, comparable within an allelic series); with MSX2 [9], 10.9 upbm affinity estimate (log intensity, higher = more binding, comparable within an allelic series). Turning to TCAACTAA, the binding signal with MSX2 [8] was 11.2 upbm affinity estimate (log intensity, higher = more binding, comparable within an allelic series); with MSX2 [9] it was 11 upbm affinity estimate (log intensity, higher = more binding, comparable within an allelic series). Turning to AGTTTTAT, in the assay with HOXC10, the binding signal is 11.3 upbm affinity estimate (log intensity, higher = more binding, comparable within an allelic series). For ATTTCTAA, the binding signal with MSX2 [8] is 11.2 upbm affinity estimate (log intensity, higher = more binding, comparable within an allelic series); with MSX2 [9], 11 upbm affinity estimate (log intensity, higher = more binding, comparable within an allelic series). For the sequence CAAATTCA, the binding signal is 10.9 upbm affinity estimate (log intensity, higher = more binding, comparable within an allelic series) in the assay with MSX2 [8] and 10.7 upbm affinity estimate (log intensity, higher = more binding, comparable within an allelic series) with MSX2 [9]. For the sequence AAAATCGT, the binding signal is 11 upbm affinity estimate (log intensity, higher = more binding, comparable within an allelic series) in the assay with MSX2 [8] and 10.9 upbm affinity estimate (log intensity, higher = more binding, comparable within an allelic series) with MSX2 [9]. ATTTGTCC: the binding signal in the assay with MSX2 [8] is 11.1 upbm affinity estimate (log intensity, higher = more binding, comparable within an allelic series); with MSX2 [9], 11 upbm affinity estimate (log intensity, higher = more binding, comparable within an allelic series). Regarding GACCATTA, the binding signal with MSX2 [8] is 11.8 upbm affinity estimate (log intensity, higher = more binding, comparable within an allelic series); with MSX2 [9], 11.7 upbm affinity estimate (log intensity, higher = more binding, comparable within an allelic series). With GCGATATA, the binding signal was 10.6 upbm affinity estimate (log intensity, higher = more binding, comparable within an allelic series) in the assay with MSX2 [8] and 10.5 upbm affinity estimate (log intensity, higher = more binding, comparable within an allelic series) in the assay with MSX2 [9].

These data come from paper PMC11006913.
